Reference: article PMC7862700, “An all-to-all approach to the identification of sequence-specific readers for epigenetic DNA modifications on cytosine”

What was measured:
Assay in all cases: DAPPL (digital affinity profiling via proximity ligation, sequencing); 10 mM Tris-HCl pH 7.5, 50 mM NaCl, 1 mM DTT, 4% glycerol, room temperature, 30 min; GST-TFs on glutathione beads, 16-mer random dsDNA library, 0.1% formaldehyde crosslink after washing; high values mean tight binding
Details in all cases: protein: recombinant; tags: N-terminal GST; dsDNA, one strand shown
FLI1 = target: T1, FLI1 (Homo sapiens, UniProt Q01543 1-452)
T1 sequence: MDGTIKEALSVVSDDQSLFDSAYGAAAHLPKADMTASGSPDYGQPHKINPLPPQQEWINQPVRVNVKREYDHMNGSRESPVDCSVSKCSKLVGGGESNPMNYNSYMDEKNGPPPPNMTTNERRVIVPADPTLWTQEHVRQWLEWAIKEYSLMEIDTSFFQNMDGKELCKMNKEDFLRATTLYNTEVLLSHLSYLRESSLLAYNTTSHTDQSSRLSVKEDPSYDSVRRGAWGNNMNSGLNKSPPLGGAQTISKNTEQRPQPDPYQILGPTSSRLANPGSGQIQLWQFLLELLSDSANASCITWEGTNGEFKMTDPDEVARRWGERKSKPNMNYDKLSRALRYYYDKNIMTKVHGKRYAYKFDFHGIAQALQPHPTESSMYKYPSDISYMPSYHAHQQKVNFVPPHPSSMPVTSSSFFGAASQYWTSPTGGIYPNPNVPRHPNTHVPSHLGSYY
Method in brief: (§1)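 Binding signal is given per hexamer as its read frequency for a factor divided by its frequency in the tag-only sample. GST-fused human transcription factors were expressed in yeast, captured on glutathione beads, barcoded with DNA and pooled with that sample, then incubated with 200 nmole of a 16-mer random double-stranded DNA library in Tris/NaCl/DTT/glycerol buffer for 30 min at room temperature. The pools were then washed, crosslinked, proximity-ligated, amplified by PCR and sequenced on an Illumina NextSeq500.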

ELK1 = target: T2, ELK1 (Homo sapiens, UniProt P19419 1-428)
T2 sequence: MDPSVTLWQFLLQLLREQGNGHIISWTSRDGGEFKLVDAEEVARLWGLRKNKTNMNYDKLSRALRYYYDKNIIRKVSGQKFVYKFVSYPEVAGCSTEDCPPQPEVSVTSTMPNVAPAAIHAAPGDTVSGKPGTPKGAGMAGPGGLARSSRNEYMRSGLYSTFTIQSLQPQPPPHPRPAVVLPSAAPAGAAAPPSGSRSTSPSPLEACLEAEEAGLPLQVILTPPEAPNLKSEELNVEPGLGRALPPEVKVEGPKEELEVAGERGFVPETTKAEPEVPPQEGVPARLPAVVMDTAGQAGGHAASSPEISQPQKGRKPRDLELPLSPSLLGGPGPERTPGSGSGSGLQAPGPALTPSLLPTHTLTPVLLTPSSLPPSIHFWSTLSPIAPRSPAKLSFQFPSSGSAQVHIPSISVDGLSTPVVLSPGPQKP
Method in brief: as §1

GABPA = target: T3, GABPA (Homo sapiens, UniProt Q06546 1-454)
T3 sequence: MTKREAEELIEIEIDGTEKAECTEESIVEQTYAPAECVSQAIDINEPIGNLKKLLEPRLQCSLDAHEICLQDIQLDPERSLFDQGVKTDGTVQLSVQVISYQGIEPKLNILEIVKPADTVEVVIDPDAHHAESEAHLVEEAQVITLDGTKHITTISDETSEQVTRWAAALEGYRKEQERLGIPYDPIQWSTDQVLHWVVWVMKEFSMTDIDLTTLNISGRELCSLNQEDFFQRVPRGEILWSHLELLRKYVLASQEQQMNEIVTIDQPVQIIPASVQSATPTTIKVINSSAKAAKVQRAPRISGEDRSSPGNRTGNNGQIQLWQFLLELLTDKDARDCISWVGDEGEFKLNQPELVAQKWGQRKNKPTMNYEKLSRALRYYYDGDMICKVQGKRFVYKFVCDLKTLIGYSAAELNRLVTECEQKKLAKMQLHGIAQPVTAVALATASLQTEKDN
Method in brief: as §1

ERG = target: T4, ERG (Homo sapiens, UniProt P11308 1-479)
T4 sequence: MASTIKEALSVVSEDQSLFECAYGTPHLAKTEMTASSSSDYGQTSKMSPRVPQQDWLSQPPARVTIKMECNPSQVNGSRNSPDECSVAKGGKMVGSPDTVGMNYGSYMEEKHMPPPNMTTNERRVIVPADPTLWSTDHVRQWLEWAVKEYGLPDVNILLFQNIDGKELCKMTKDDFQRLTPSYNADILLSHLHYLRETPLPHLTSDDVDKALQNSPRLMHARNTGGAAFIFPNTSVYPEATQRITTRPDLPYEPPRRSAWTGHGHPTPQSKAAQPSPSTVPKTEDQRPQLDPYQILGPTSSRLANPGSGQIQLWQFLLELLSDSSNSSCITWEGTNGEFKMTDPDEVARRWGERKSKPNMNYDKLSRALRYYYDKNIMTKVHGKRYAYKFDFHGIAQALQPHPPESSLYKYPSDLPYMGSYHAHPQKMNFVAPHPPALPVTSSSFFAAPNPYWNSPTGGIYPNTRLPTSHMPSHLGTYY
Method in brief: as §1

ELF1 = ELF1 (Homo sapiens, UniProt P32519 1-619)
Method in brief: as §1

EHF = target: T5, EHF (Homo sapiens, UniProt Q9NZC4 1-300)
T5 sequence: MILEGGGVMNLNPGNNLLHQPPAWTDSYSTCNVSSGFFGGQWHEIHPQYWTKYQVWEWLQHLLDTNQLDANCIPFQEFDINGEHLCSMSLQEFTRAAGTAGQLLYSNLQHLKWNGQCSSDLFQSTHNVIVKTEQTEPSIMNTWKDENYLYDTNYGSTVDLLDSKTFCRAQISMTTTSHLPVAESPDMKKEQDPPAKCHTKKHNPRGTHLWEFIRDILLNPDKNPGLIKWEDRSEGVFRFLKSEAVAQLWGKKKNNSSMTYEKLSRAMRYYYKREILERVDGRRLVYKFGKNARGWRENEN
Method in brief: as §1

SPI1 = SPI1 (Homo sapiens, UniProt P17947 1-270)
Method in brief: as §1

SPIB = SPIB (Homo sapiens, UniProt Q01892 1-262)
Method in brief: as §1

ELK3 = target: T6, ELK3 (Homo sapiens, UniProt P41970 1-407)
T6 sequence: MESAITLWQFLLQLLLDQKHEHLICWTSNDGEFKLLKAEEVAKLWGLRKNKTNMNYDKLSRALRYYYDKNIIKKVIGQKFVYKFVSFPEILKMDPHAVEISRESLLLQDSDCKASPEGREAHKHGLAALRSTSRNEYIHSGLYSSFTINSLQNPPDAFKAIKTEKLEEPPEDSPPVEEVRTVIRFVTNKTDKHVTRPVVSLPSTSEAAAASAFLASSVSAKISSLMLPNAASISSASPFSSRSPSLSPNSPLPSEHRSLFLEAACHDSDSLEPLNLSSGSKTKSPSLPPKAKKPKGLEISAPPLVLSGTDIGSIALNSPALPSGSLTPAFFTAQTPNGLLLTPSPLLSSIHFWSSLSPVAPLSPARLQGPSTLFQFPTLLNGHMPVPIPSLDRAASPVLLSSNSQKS
Method in brief: as §1

Chain of ELF1 (P32519 whole entry): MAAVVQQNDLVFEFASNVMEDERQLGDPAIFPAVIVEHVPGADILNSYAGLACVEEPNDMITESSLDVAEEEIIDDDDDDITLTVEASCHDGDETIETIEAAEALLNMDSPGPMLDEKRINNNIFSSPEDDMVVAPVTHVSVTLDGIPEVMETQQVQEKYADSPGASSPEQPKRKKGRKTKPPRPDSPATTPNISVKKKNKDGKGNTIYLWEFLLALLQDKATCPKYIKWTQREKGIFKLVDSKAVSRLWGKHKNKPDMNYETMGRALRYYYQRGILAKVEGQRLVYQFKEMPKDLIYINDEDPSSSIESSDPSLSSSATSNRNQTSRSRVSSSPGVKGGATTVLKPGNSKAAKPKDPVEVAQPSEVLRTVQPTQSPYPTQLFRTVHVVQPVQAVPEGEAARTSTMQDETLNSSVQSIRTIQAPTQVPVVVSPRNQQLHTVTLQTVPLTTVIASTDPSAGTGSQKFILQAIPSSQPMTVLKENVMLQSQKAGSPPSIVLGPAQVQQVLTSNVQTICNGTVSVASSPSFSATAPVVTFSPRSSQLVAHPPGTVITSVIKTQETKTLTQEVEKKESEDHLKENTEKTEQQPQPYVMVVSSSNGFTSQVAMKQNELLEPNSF
Chain of SPIB (Q01892 whole entry): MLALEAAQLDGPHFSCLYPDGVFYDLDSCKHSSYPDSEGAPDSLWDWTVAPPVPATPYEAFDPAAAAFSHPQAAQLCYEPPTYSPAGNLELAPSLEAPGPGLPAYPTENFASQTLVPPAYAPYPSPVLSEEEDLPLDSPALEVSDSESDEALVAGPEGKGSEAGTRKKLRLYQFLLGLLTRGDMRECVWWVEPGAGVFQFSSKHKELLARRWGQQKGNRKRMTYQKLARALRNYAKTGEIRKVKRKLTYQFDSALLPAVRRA

Row | Sequence | binding signal (FLI1) | binding signal (ELK1) | binding signal (GABPA) | binding signal (ERG) | binding signal (ELF1) | binding signal (EHF) | binding signal (SPI1) | binding signal (SPIB) | binding signal (ELK3)
1 | AAAGAT | 1.18 fold enrichment (6-mer frequency, TF over GST control) | 1.21 fold enrichment (6-mer frequency, TF over GST control) | 1.21 fold enrichment (6-mer frequency, TF over GST control) | 1.21 fold enrichment (6-mer frequency, TF over GST control) | 1.26 fold enrichment (6-mer frequency, TF over GST control) | 1.18 fold enrichment (6-mer frequency, TF over GST control) | 1.23 fold enrichment (6-mer frequency, TF over GST control) | 1.3 fold enrichment (6-mer frequency, TF over GST control) | 1.13 fold enrichment (6-mer frequency, TF over GST control)
2 | ACAACA | 1.22 fold enrichment (6-mer frequency, TF over GST control) | 1.24 fold enrichment (6-mer frequency, TF over GST control) | 1.23 fold enrichment (6-mer frequency, TF over GST control) | 1.2 fold enrichment (6-mer frequency, TF over GST control) | 1.29 fold enrichment (6-mer frequency, TF over GST control) | 1.24 fold enrichment (6-mer frequency, TF over GST control) | 1.18 fold enrichment (6-mer frequency, TF over GST control) | 1.19 fold enrichment (6-mer frequency, TF over GST control) | 1.19 fold enrichment (6-mer frequency, TF over GST control)
3 | ATAGTT | 1.18 fold enrichment (6-mer frequency, TF over GST control) | 1.16 fold enrichment (6-mer frequency, TF over GST control) | 1.16 fold enrichment (6-mer frequency, TF over GST control) | 1.18 fold enrichment (6-mer frequency, TF over GST control) | 1.16 fold enrichment (6-mer frequency, TF over GST control) | 1.18 fold enrichment (6-mer frequency, TF over GST control) | 1.11 fold enrichment (6-mer frequency, TF over GST control) | 1.2 fold enrichment (6-mer frequency, TF over GST control) | 1.11 fold enrichment (6-mer frequency, TF over GST control)
4 | ACACCT | 1.1 fold enrichment (6-mer frequency, TF over GST control) | 1.09 fold enrichment (6-mer frequency, TF over GST control) | 1.04 fold enrichment (6-mer frequency, TF over GST control) | 1.12 fold enrichment (6-mer frequency, TF over GST control) | 1.07 fold enrichment (6-mer frequency, TF over GST control) | 1.13 fold enrichment (6-mer frequency, TF over GST control) | 1.09 fold enrichment (6-mer frequency, TF over GST control) | 1.03 fold enrichment (6-mer frequency, TF over GST control) | 1.06 fold enrichment (6-mer frequency, TF over GST control)
5 | TATAGC | 1.2 fold enrichment (6-mer frequency, TF over GST control) | 1.22 fold enrichment (6-mer frequency, TF over GST control) | 1.26 fold enrichment (6-mer frequency, TF over GST control) | 1.2 fold enrichment (6-mer frequency, TF over GST control) | 1.21 fold enrichment (6-mer frequency, TF over GST control) | 1.17 fold enrichment (6-mer frequency, TF over GST control) | 1.16 fold enrichment (6-mer frequency, TF over GST control) | 1.18 fold enrichment (6-mer frequency, TF over GST control) | 1.1 fold enrichment (6-mer frequency, TF over GST control)
6 | ACGACA | 1.16 fold enrichment (6-mer frequency, TF over GST control) | 1.05 fold enrichment (6-mer frequency, TF over GST control) | 1.18 fold enrichment (6-mer frequency, TF over GST control) | 1.17 fold enrichment (6-mer frequency, TF over GST control) | 1.07 fold enrichment (6-mer frequency, TF over GST control) | 1.27 fold enrichment (6-mer frequency, TF over GST control) | 1.09 fold enrichment (6-mer frequency, TF over GST control) | 1.16 fold enrichment (6-mer frequency, TF over GST control) | 1.11 fold enrichment (6-mer frequency, TF over GST control)
7 | AAACTG | 1.09 fold enrichment (6-mer frequency, TF over GST control) | 1.11 fold enrichment (6-mer frequency, TF over GST control) | 1.17 fold enrichment (6-mer frequency, TF over GST control) | 1.01 fold enrichment (6-mer frequency, TF over GST control) | 1.09 fold enrichment (6-mer frequency, TF over GST control) | 1.06 fold enrichment (6-mer frequency, TF over GST control) | 1.12 fold enrichment (6-mer frequency, TF over GST control) | 1.1 fold enrichment (6-mer frequency, TF over GST control) | 1.32 fold enrichment (6-mer frequency, TF over GST control)
8 | TAATGG | 1.26 fold enrichment (6-mer frequency, TF over GST control) | 1.35 fold enrichment (6-mer frequency, TF over GST control) | 1.24 fold enrichment (6-mer frequency, TF over GST control) | 1.22 fold enrichment (6-mer frequency, TF over GST control) | 1.32 fold enrichment (6-mer frequency, TF over GST control) | 1.25 fold enrichment (6-mer frequency, TF over GST control) | 1.28 fold enrichment (6-mer frequency, TF over GST control) | 1.37 fold enrichment (6-mer frequency, TF over GST control) | 1.31 fold enrichment (6-mer frequency, TF over GST control)
